# Laboratory results reported in the supplement of paper PMC10127200.
# Where a name gives a salt, the structure may show the parent alone.
# Tests used:
# Test in all cases: Euclidean distance of Cell Painting phenotypic profile (signed KS, 77 features) to DMSO centroid (dimensionless distance); 5 or 10 uM (library dependent); higher = stronger phenotypic change vs DMSO (phenoactivity)
# Settings in all cases: 48 h
# 786-O = system: 786-O
# How it was run: (§1)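 Five cancer lines and a healthy fibroblast line received library compounds at 10 or 5 uM (library-dependent, 0.1% DMSO final) for 48 h. Stained cells were imaged confocally at 20X (9 fields/well). Harmony extracted 77 features, each scored as a signed Kolmogorov-Smirnov statistic against same-plate vehicle wells. Profiles were plate-position corrected, correlation-weighted and replicate-averaged at the top dose. Phenoactivity is the Euclidean distance from each profile to the median vehicle profile.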
# A549 = system: A549
# How it was run: as §1
# FB = system: FB
# How it was run: as §1
# HEPG2 = system: HEPG2
# How it was run: as §1
# OVCAR4 = system: OVCAR4
# How it was run: as §1
SMILES,Euclidean distance (786-O),Euclidean distance (A549),Euclidean distance (FB),Euclidean distance (HEPG2),Euclidean distance (OVCAR4)
Cc1ncc([N+](=O)[O-])n1CC(C)O (stereo not given) [Secnidazole],1.02,0.496,0.982,1.12,0.655
COc1ccc(CC(C)NCC(O)c2ccc(O)c(NC=O)c2)cc1 (stereo not given) [Formoterol Hemifumarate],1.29,0.672,0.886,1.15,1.94
C=C(NC(=O)C(=C)NC(=O)c1csc(C2=N[C@@H]3c4csc(n4)[C@H]4NC(=O)c5csc(n5)[C@H]([C@](C)(O)[C@@H](C)O)NC(=O)[C@H]5CSC(=N5)/C(=C/C)NC(=O)[C@H]([C@@H](C)O)NC(=O)c5csc(n5)[C@]3(CC2)NC(=O)[C@H](C)NC(=O)C(=C)NC(=O)[C@H](C)NC(=O)[C@H]([C@@H](C)CC)N[C@@H]2C=Cc3c([C@H](C)O)cc(nc3[C@H]2O)C(=O)O[C@@H]4C)n1)C(N)=O [Thiostrepton],4.46,2.6,4.95,4.36,2.62
CC(=O)[C@H]1CC[C@H]2[C@@H]3CCC4=CC(=O)CC[C@]4(C)[C@H]3CC[C@]12C [Progesterone],0.734,0.774,0.883,0.863,0.832
CCCNC(C)C(=O)Nc1c(C)csc1C(=O)OC (stereo not given) [Articaine HCl],1.24,0.941,0.813,0.87,1.06
CCC(NC(C)C)C(O)c1ccc(O)c(O)c1 (stereo not given) [Isoetharine Mesylate],0.478,0.789,1.18,0.832,1.01
O=c1c(O)c(-c2ccc(O)cc2O)oc2cc(O)cc(O)c12 [Morin Hydrate],0.826,0.616,0.68,0.312,1.06
CC1(C)S[C@@H]2[C@H](NC(=O)C(C(=O)O)c3ccccc3)C(=O)N2[C@H]1C(=O)O (stereo not given in full) [Carbenicillin disodium],1.39,1.07,0.969,0.836,1.76
CN(CCOc1ccc(NS(C)(=O)=O)cc1)CCc1ccc(NS(C)(=O)=O)cc1 [Dofetilide],0.968,1.19,1.24,0.609,1.02
C=CC(=O)N1CC/C(=C\c2ccc(F)c([N+](=O)[O-])c2)C(=O)/C(=C/c2ccc(F)c([N+](=O)[O-])c2)C1,6.18,5.03,5.74,5.06,6.21
Cc1nnc(C(=O)NC(C)(C)c2nc(C(=O)NCc3ccc(F)cc3)c(O)c(=O)n2C)o1 [Raltegravir (MK-0518)],1.17,0.695,1.11,0.537,1.35
CCCCC1(COC(=O)CCC(=O)O)C(=O)N(c2ccccc2)N(c2ccccc2)C1=O [Suxibuzone],0.771,0.893,1.12,0.518,1.57
Nc1ccc2cc3ccc(N)cc3nc2c1 [Proflavine Hemisulfate],4.95,4.91,5.65,5.57,5.46
CCOC(=O)[N-]c1c[n+](N2CCOCC2)no1 [Molsidomine],0.969,1.06,0.842,0.73,1.63
COC(=O)/C=C/C(=O)OC [Dimethyl Fumarate],1.01,1.07,0.598,1,1.15
CC(C)n1c(/C=C/C(O)CC(O)CC(=O)O)c(-c2ccc(F)cc2)c2ccccc21 (stereo not given) [Fluvastatin Sodium],3.02,2.4,3.84,1.86,2.29
CC(C)(C)NC[C@H](O)COc1nsnc1N1CCOCC1 [Timolol Maleate],1.22,0.771,0.609,0.591,1.76
Nc1ccncc1N [3.4-Diaminopyridine],1.58,1.24,1.38,0.828,1.15
O=C(Nc1ccc(OC(F)(F)Cl)cc1)c1cnc(N2CC[C@@H](O)C2)c(-c2cc[nH]n2)c1 [Asciminib (ABL001)],1.54,1.72,1.32,1.2,1.39
C[C@@H]1C[C@H]2[C@@H]3CCC4=CC(=O)C=C[C@]4(C)[C@@]3(F)[C@@H](O)C[C@]2(C)[C@H]1C(=O)CO [Desoximetasone],1.28,2.05,1.89,0.967,2.03
O=C(O)c1cc(O)c2c(c1)[C@H]([C@H]1c3cc(C(=O)O)cc(O)c3C(=O)c3c(O[C@@H]4O[C@H](CO)[C@@H](O)[C@H](O)[C@H]4O)cccc31)c1cccc(O[C@@H]3O[C@H](CO)[C@@H](O)[C@H](O)[C@H]3O)c1C2=O [Sennoside A],0.91,0.674,1.07,0.438,1.12
C[C@@H]1CCC[C@H](C)N1NC(=O)c1ccc(Cl)c(S(N)(=O)=O)c1 [Clopamide],1.15,1.14,0.969,0.528,1.14
O=C(CCCN1CCC(O)(c2ccc(Cl)cc2)CC1)c1ccc(F)cc1 [Haloperidol],1.27,0.777,1.09,1.04,1.95
CCc1nc(N)nc(N)c1-c1ccc(Cl)cc1 [Pyrimethamine],1.19,3.4,0.96,1.83,2.25
COCCOC(=O)C1=C(C)NC(C)=C(C(=O)OC/C=C/c2ccccc2)C1c1cccc([N+](=O)[O-])c1 (stereo not given) [Cilnidipine],2.22,1.04,1.29,1.61,1.46

SMILES,Euclidean distance (786-O),Euclidean distance (A549),Euclidean distance (FB),Euclidean distance (HEPG2),Euclidean distance (OVCAR4)
Cc1ccccc1C(OCCN(C)C)c1ccccc1 (stereo not given) [Orphenadrine Hydrochloride],0.905,1.11,0.736,0.938,1.08
CCc1cc2c(cc1N1CCC(N3CCOCC3)CC1)C(C)(C)c1[nH]c3cc(C#N)ccc3c1C2=O [Alectinib hydrochloride],1.42,2.36,1.91,0.611,1.42
CN1CC[C@H](c2c(O)cc(O)c3c(=O)cc(-c4ccccc4Cl)oc23)[C@H](O)C1 [Flavopiridol (Alvocidib)],3.09,3.07,3.22,2.66,3.72
CCOCCn1c(N2CCCN(C)CC2)nc2ccccc21 [Emedastine],0.676,0.686,0.988,0.905,0.553
CC(C)C[C@H](NC(=O)[C@@H](O)[C@H](N)Cc1ccccc1)C(=O)O [Bestatin],1.08,0.773,1.11,0.637,1.09
NCCCC(N)(C(=O)O)C(F)F (stereo not given) [Eflornithine hydrochloride hydrate],1.45,1.26,1.21,0.792,1.43
COc1ccc(-n2nc(C(N)=O)c3c2C(=O)N(c2ccc(N4CCCCC4=O)cc2)CC3)cc1 [Apixaban],2.4,2.33,3.79,1.17,2.13
CCC(C)(Oc1ccc(C2(c3ccc(OC(C)(CC)C(=O)O)cc3)CCCCC2)cc1)C(=O)O (stereo not given) [Clinofibrate],1.38,0.971,0.938,0.433,1.33
CC(C)Oc1ccc(-c2nn([C@@H](C)c3oc4ccc(F)cc4c(=O)c3-c3cccc(F)c3)c3ncnc(N)c23)cc1F [umbralisib (TGR-1202)],1.11,1.14,1.9,1.81,0.974
CN1CC[C@@H](NC(=O)Nc2ccc(C#N)cc2)C[C@@H]1c1nc2ccccc2[nH]1,2.28,1.79,3.81,1.1,1.73
CC[C@H](C)[C@H](N)C1=N[C@H](C(=O)N[C@@H](CC(C)C)C(=O)N[C@H](CCC(=O)O)C(=O)N[C@H](C(=O)N[C@H]2CCCCNC(=O)[C@H](CC(N)=O)NC(=O)[C@@H](CC(=O)O)NC(=O)[C@H](Cc3cnc[nH]3)NC(=O)[C@@H](Cc3ccccc3)NC(=O)[C@H]([C@@H](C)CC)NC(=O)[C@@H](CCCN)NC2=O)[C@@H](C)CC)CS1 [Bacitracin],1.65,1.13,0.901,0.726,1.22
Cc1nnc(SCC2=C(C(=O)O)N3C(=O)[C@@H](NC(=O)Cn4cnnn4)[C@H]3SC2)s1 [Cefazolin],1.28,0.455,1.6,0.891,1.58
C=C1CC[C@@H]2[C@](C)(CO)[C@H](O)CC[C@@]2(C)[C@@H]1C/C=C1/C(=O)OC[C@H]1O [Andrographolide],2.41,1.6,1.96,1.62,1.67
O=C(C1CCCCC1)N1CC(=O)N2CCc3ccccc3C2C1 (stereo not given) [Praziquantel],0.868,0.773,0.97,0.33,1.36
C[C@H](CCC(=O)O)[C@H]1CC[C@H]2[C@@H]3[C@@H](O)C[C@@H]4C[C@H](O)CC[C@]4(C)[C@H]3CC[C@]12C [Ursodiol],1.16,0.853,1.04,0.517,0.943
C[C@@H]1CN(c2c(F)c(N)c3c(=O)c(C(=O)O)cn(C4CC4)c3c2F)C[C@H](C)N1 [Sparfloxacin],0.878,1.28,0.552,0.632,1.26
Cc1cc2c(s1)Nc1ccccc1N=C2N1CCN(C)CC1 [Olanzapine],1.03,1.01,1.48,0.621,1.61
COc1c(O)cc2c(c1O)[C@@H]1O[C@H](CO)[C@@H](O)[C@H](O)[C@H]1OC2=O [Bergenin],1.22,0.742,0.906,0.765,2.16
CC12CCC(CC1)C(C)(C)O2 [Eucalyptol],0.884,0.614,0.855,0.869,0.746
CSc1ccc(OCc2ncc([N+](=O)[O-])n2C)cc1 [Fexinidazole],1.24,1.03,0.976,0.857,1.16
O=C1N=C(O)NC1(c1ccccc1)c1ccccc1 [Phenytoin Sodium],0.861,0.644,0.99,0.976,0.588
Clc1ccc(COC(Cn2ccnc2)c2ccc(Cl)cc2Cl)c(Cl)c1 (stereo not given) [Miconazole Nitrate],1.25,1.35,0.864,0.872,0.979
C[C@]12C=CC(=O)C=C1CC[C@@H]1[C@@H]2C(=O)C[C@@]2(C)[C@H]1CC[C@]2(O)C(=O)CO [Prednisone],2.09,2.37,2.39,1.49,2.03
CC(C)C(=O)Nc1ccc([N+](=O)[O-])c(C(F)(F)F)c1 [Flutamide],0.873,0.771,1.09,0.723,1.99
O=c1n(CCCN2CCN(c3cccc(Cl)c3)CC2)nc2ccccn12 [Trazodone],0.477,1.03,0.908,0.599,1.37
